Screening results deposited in PubChem BioAssay by The Scripps Research Institute Molecular Screening Center.
An excerpt weighted towards active compounds, which were near 4.8% of everything screened.
hgDAF-12 ag = agonists of H. glycines DAF-12 nuclear receptor | HEK293 GAL4-hgDAF12 UAS-luciferase reporter, agonist luminescence; normalized to butyrate control | activation, % at 6.8 µM | 1.8% of 370,000 active | AID 687014;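 active means activation above a cutoff set at the mean of all screened compounds plus 3 SD, cut at about 10% in these data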;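 further: 0% = DMSO wells and 100% = sodium butyrate wells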
ssDAF-12 act = S. stercoralis DAF-12 activation, primary screen; HEK293 ssDAF-12/GRIP1 lit1-tk-luc reporter, luminescence; % of 3 µM dafachronic acid response; activation, % at 6.8 µM; 1% of 370,000 active; AID 652126;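 active means activation above the mean over all tested compounds plus 3 SD, cut at about 0.9% in these data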;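 further: 0% = DMSO-only wells and 100% = 3 µM delta7-dafachronic acid wells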
SMARCA2 act = SMARCA2 function activation, primary screen | activation, % at 9.1 µM | AID 652017 | 1% of 370,000 active | MG213 cells, MMTV-luciferase reporter, dexamethasone, overnight; in the data active means activation above about 7.8%;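 further: 0% = vehicle wells and 100% = reference activator wells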
DAX1 inh-1 = blocks DAX1 repression of SF-1 activated StAR promoter | HEK293T StAR-luciferase reporter, SF-1/DAX-1 repression relief | inhibition, % at 6.8 µM | 1.1% of 370,000 active | AID 652010;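 active means inhibition above the mean over all tested compounds plus 3 SD, cut at about 3.6% in these data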;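 further: 0% = DAX-1 cells with DMSO and 100% = cells lacking DAX-1 with DMSO; higher inhibition means more luminescence from relief of DAX-1 repression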
DAX1 inh-2 = NR0B1 (DAX1) inhibition | P51843 | HEK293 Gal4-DAX1 luciferase reporter, luminescence | inhibition, % at 6.75 µM | 0.99% of 340,000 active | AID 504766;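 active means inhibition above the mean over all tested compounds plus 3 SD, cut at about 4.2% in these data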;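 further: 0% = DAX1-transfected cells with DMSO and 100% = empty-vector control cells with DMSO; inhibition shows as a rise in luminescence from relieved DAX1 repression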
hcDAF-12 act = H. contortus DAF-12 activation, primary screen | HEK293 hcDAF-12 lit1-tk-luc reporter, luminescence; 0% DMSO, 100% Δ7-dafachronic acid | activation, % at 6.8 µM | AID 652067 | 1.4% of 370,000 active;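 active means activation above the mean of all tested compounds plus 3 SD, cut at about 5.5% in these data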;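 further: 100% = response to 3 µM Δ7-dafachronic acid high control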
DAX1 conf = NR0B1 (human) inhibition, confirmation. HEK293T StAR-promoter luciferase reporter, SF-1/DAX-1 repression. 87% of 2,400 active. inhibition, % at 6.8 µM. shares compounds with DAX1 inh-1. AID 652134;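 active means inhibition above the average of every tested compound plus 3 SD, cut at about 3.8% in these data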;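 further: 0% = DAX-1 cells with DMSO and 100% = no DAX-1 control cells with DMSO; active compounds raise luminescence by relieving repression of the StAR reporter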
Target sequence (P51843 whole entry, looked up): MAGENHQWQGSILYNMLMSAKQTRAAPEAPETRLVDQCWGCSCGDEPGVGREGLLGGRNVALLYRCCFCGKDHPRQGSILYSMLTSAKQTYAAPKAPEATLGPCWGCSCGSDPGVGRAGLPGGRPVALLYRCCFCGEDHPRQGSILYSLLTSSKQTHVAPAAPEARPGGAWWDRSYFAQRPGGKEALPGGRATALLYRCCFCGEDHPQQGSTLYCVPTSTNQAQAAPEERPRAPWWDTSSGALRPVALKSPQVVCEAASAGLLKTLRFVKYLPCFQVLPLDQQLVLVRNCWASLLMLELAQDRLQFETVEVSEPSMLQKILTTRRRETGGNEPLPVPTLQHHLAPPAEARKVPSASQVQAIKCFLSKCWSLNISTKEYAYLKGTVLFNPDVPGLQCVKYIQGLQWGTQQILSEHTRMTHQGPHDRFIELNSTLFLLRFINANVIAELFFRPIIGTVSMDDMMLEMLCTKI
SF1 AF2mut Luc = nonselective inhibitor or artifact in SF-1 mutant DAX1 counter-screen; shares compounds with DAX1 inh-1; HEK293 StAR-luciferase, SF-1 AF2 mutant, luminescence; inhibition, % at 6.8 µM; 78% of 2,400 active;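 active means inhibition above the mean of all tested compounds plus 3 SD, cut at about 3% in these data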;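 further: 0% = DAX-1 transfected cells with DMSO and 100% = cells without DAX-1 with DMSO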
LXR ag = activates human LXR-beta, counter-screen for hcDAF-12 agonists; shares compounds with hcDAF-12 act; activation, % at 6.8 µM; HEK293 Gal4-LXR tk-luc reporter, luminescence, 24 h; normalized: DMSO 0%, positive control 100%; 3,400 tested, under 10 active;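 active means mean percent activation of the reporter above a cutoff set as the average over tested compounds plus their standard deviation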
hcDAF12 conf = hcDAF-12 agonism, confirmation assay; activation, % at 6.8 µM; HEK293 hcDAF-12 lit1-tk-luc reporter, luminescence; % of Δ7-dafachronic acid response; shares compounds with hcDAF-12 act; 61% of 3,400 active;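 active means mean activation across triplicate tests above the threshold derived from the earlier primary screen, cut at about 5.5% in these data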;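 further: 0% = DMSO only wells and 100% = 3 µM Δ7-dafachronic acid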
hgDAF12 conf = hgDAF-12 agonism, confirmation assay; shares compounds with hgDAF-12 ag; HEK293 GAL4-hgDAF12 luciferase reporter, agonist mode; percent of butyrate response; activation, % at 6.8 µM; 80% of 3,300 active; AID 743050;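 active means mean activation over triplicate wells above the hit cutoff derived from the earlier primary screen, cut at about 11% in these data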;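 further: 0% = DMSO low control and 100% = 2 mM sodium butyrate high control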
LXR ag 2 = LXR-beta agonism as DAF-12 counter-screen; HEK293 Gal4-LXR luciferase reporter, 24 h; shares compounds with hgDAF-12 ag; 3,300 tested, under 10 active; AID 743051; activation, % at 6.8 µM;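 active means mean activation of the triplicate above a set limit carried over from the primary screen, none filed active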
An asterisk follows results filed as active.

Screening COc1ccc(-c2cc(=O)c3ccc(O)cc3o2)cc1 returned hgDAF-12 ag 16.5*, ssDAF-12 act -1.0, SMARCA2 act 5.8, DAX1 inh-1 7.8*, DAX1 inh-2 2.6, hcDAF-12 act 3.1, DAX1 conf 10.2*, SF1 AF2mut Luc 5.7*, hgDAF12 conf 14.0* and LXR ag 2 0.6.
Cc1ccc(-n2c(SCC(=O)Nc3ccc(OCc4ccccc4)cc3)nnc2-c2ccco2)cc1 was read as hgDAF-12 ag -0.6, ssDAF-12 act -1.3, SMARCA2 act -4.6, DAX1 inh-1 -1.7 and hcDAF-12 act 2.8.
For Fc1ccc2nc(N3CCCC3)sc2c1 the results were hgDAF-12 ag 28.1*, ssDAF-12 act -0.8, SMARCA2 act 3.6, DAX1 inh-1 5.2*, DAX1 inh-2 1.3, hcDAF-12 act 4.8, DAX1 conf 7.9*, SF1 AF2mut Luc 5.0*, hgDAF12 conf 15.1* and LXR ag 2 0.9.
`C[C@H](CO)N1C[C@H](C)[C@@H](CN(C)S(=O)(=O)c2ccc(F)cc2)Oc2ccc(NC(=O)c3ccncc3)cc2C1=O` gave hgDAF-12 ag -1.6, ssDAF-12 act -1.4, SMARCA2 act -1.1, DAX1 inh-1 -0.2, DAX1 inh-2 0.4 and hcDAF-12 act -1.4.
`COc1ccc(NC(=O)c2ccc3c(c2)N(C)CCS3)cc1` gave hgDAF-12 ag 23.9*, ssDAF-12 act 0.8, SMARCA2 act 1.8, DAX1 inh-1 7.3*, DAX1 inh-2 0.9, hcDAF-12 act 5.4, DAX1 conf 12.0*, SF1 AF2mut Luc 7.5*, hgDAF12 conf 18.9* and LXR ag 2 0.8.
`N#Cc1ccc(Cn2ccc3ccc(-c4ccc5ccn(C(=O)C6CCC6)c5c4)cc32)cc1` gave hgDAF-12 ag 5.6, ssDAF-12 act -1.0, SMARCA2 act -4.6, DAX1 inh-1 -1.2 and hcDAF-12 act -1.1.
`COc1cc(OC)cc(-c2noc(-c3csc([C@H]4C[C@H](O)[C@@H](CO)O4)n3)n2)c1` gave hgDAF-12 ag 6.1, ssDAF-12 act 0.0, SMARCA2 act 6.0, DAX1 inh-1 2.8 and hcDAF-12 act 1.6.
COC(=O)CSc1nc2ccc(C)cc2cc1C#N was read as hgDAF-12 ag 25.9*, ssDAF-12 act 1.4*, SMARCA2 act 7.5, DAX1 inh-1 8.8*, DAX1 inh-2 5.9*, hcDAF-12 act 7.2*, DAX1 conf 18.8*, SF1 AF2mut Luc 11.1*, LXR ag 1.4, hcDAF12 conf 3.9, hgDAF12 conf 19.9* and LXR ag 2 1.1.
`CC1CCCC(C)N1C(=O)CSc1nnc(-c2cccs2)o1` (configuration not stated) gave hgDAF-12 ag 18.0*, ssDAF-12 act -0.1, SMARCA2 act 1.3, DAX1 inh-1 4.7*, DAX1 inh-2 1.9, hcDAF-12 act 5.2, DAX1 conf 10.9*, SF1 AF2mut Luc 8.0*, hgDAF12 conf 17.2* and LXR ag 2 0.7.
